Screening data deposited in PubChem BioAssay by several laboratories.
Beta apoptosis: beta cell apoptosis inhibition. protection from apoptosis, % (test concentration not listed). INS-1E cytokine-induced death, ATP luminescence, 48 h; percent of positive-control rescue, neutral wells zero. 300,000 compounds, 0.8% hits;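 active = Every replicate reaches about 75%, or at least half do and their mean reaches it too, limit read from the data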;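 note: 0% = cytokine-treated negative control wells and 100% = positive control rescue; higher means more ATP so stronger rescue from cytokine killing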
Gli-Sufu block: blocks Gli-Sufu signaling in a luciferase reporter. inhibition, % at 5 µM. 340,000 compounds, 0.74% hits. Sufu-KO-LIGHT fibroblasts, Gli luciferase reporter luminescence. AID 588413;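 active = inhibition above about 55%, limit read from the data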;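 note: 0% = DMSO-treated cells and 100% = wells with medium but no cells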
Jurkat NFkB inh: inhibitors of the PMA/ionomycin-induced NF-kB reporter in Jurkat cells; AID 435003; PMA/ionomycin-induced NF-kB luciferase reporter, luminescence; 330,000 compounds, 0.53% hits; inhibition, % at 4 µM; in the data active = inhibition above about 50%
Mdm2-MdmX inh: disrupts the human Mdm2-MdmX interaction | inhibition, % at 8 µM | SaOS-2 split-luciferase Mdm2/MdmX complementation, luminescence | AID 485346 | O15151+Q00987 | 330,000 compounds, 3% hits;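 active = inhibition of at least 50% at 8 µM in the primary screen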
697 NFkB inh: lowers PMA/ionomycin-induced NF-kB signal in 697 B cells; 330,000 compounds, 0.33% hits; inhibition, % at 4 µM; AID 435022; 697 B-cell NF-kB luciferase reporter, 16 h; in the data active = inhibition above about 35%
Jurkat NFkB conf: lowers PMA/ionomycin-induced NF-kB signal in Jurkat cells; shares compounds with Jurkat NFkB inh; 2,700 compounds, 27% hits; Jurkat NF-kB luciferase, 16 h; AID 435020; inhibition, % at 4 µM;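 active = inhibition reaching about 45% at 4 µM in either replicate, limit read from the data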;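 note: plate controls were PMA/ionomycin stimulated DMSO wells for no effect and unstimulated DMSO wells for full effect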
697 NFkB conf: lowers PMA/ionomycin-induced NF-kB signal in 697 B cells; inhibition, % at 4 µM; shares compounds with 697 NFkB inh; AID 449746; 2,000 compounds, 35% hits; 697 B-cell NF-kB luciferase, 16 h; in the data active = inhibition mostly above about 28%, no sharp cut-off; inactive = mostly below about 22%
Mdm2-MdmX conf: human Mdm2/MdmX binding inhibition, confirmed | 10,000 compounds, 55% hits | shares compounds with Mdm2-MdmX inh | inhibition, % at 8 µM | luminescent assay; in the data active = inhibition above about 40%
FLuc counter: full-length luciferase inhibition in Mdm2/MdmX counter-screen; shares compounds with Mdm2-MdmX inh; 6,200 compounds, 77% hits; SaOS-2 full-length luciferase counterscreen, luminescence; inhibition, % at 8 µM;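 active = mean inhibition at 8 µM reaching about 37%, which flags the compound as non-specific, limit read from the data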;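 note: p53-null SaOS-2 cells with luciferase driven by a doxycycline-inducible promoter; compound on cells about two nights before reading with doxycycline added after day one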
An asterisk follows results filed as active. Only some compounds are listed: those with a hit (about 4% of all), similar ones and a draw of the others.

How did CCCC(=O)NC(c1ccc(OC)cc1)c1ccc2cccnc2c1O (configuration not stated) do in these assays?
Beta apoptosis: 97*; Gli-Sufu block: 47; Jurkat NFkB inh: 62*; Mdm2-MdmX inh: 82*; 697 NFkB inh: -17; Jurkat NFkB conf: 60*; Mdm2-MdmX conf: 78*; FLuc counter: 50*

How did c1ccc2sc(NN=C3CCCCCC3)nc2c1 do in these assays?
Beta apoptosis: 3; Gli-Sufu block: -51; Jurkat NFkB inh: -156; Mdm2-MdmX inh: -59; 697 NFkB inh: -388; Jurkat NFkB conf: -92; 697 NFkB conf: -319

How did O=C(Nc1ccc(Cl)c(Cl)c1)Nc1ccon1 do in these assays?
Beta apoptosis: 11; Gli-Sufu block: -18; Jurkat NFkB inh: 53*; Mdm2-MdmX inh: 56*; 697 NFkB inh: -18; Jurkat NFkB conf: 32; Mdm2-MdmX conf: 66*; FLuc counter: 56*

What do the screens show for `COc1cc(-c2noc(C)c2-c2ccc3[nH]ccc3c2)cc(OC)c1OC`?
Beta apoptosis: 17; Gli-Sufu block: 38; Jurkat NFkB inh: 65*; Mdm2-MdmX inh: 82*; 697 NFkB inh: -8; Jurkat NFkB conf: 51*; Mdm2-MdmX conf: 77*; FLuc counter: 54*

Results for Cc1cc(N2CCCCC2)n2ncc(-c3ccccc3)c2n1 ?
Beta apoptosis: -1; Gli-Sufu block: -24; Jurkat NFkB inh: -185; Mdm2-MdmX inh: 40; 697 NFkB inh: inactive; Jurkat NFkB conf: -63; 697 NFkB conf: -418

What do the screens show for `Cn1nnc(-c2ccc(OCc3ccccc3F)cc2)n1`?
Beta apoptosis: 5; Gli-Sufu block: -127; Jurkat NFkB inh: -169; Mdm2-MdmX inh: -133; 697 NFkB inh: -174; Jurkat NFkB conf: -88

Results for COc1ccc2c(C)nc(Nc3nc(-c4ccccc4)cc(=O)[nH]3)nc2c1 ?
Beta apoptosis: 35; Gli-Sufu block: 42; Jurkat NFkB inh: 89*; Mdm2-MdmX inh: 73*; 697 NFkB inh: -14; Jurkat NFkB conf: 38*; Mdm2-MdmX conf: -16

What do the screens show for `O=C(NCCc1ccccc1)c1ccc2c(c1)OCCCO2`?
Beta apoptosis: 3; Gli-Sufu block: 70*; Jurkat NFkB inh: 87*; Mdm2-MdmX inh: 97*; 697 NFkB inh: 63*; Jurkat NFkB conf: 89*; 697 NFkB conf: 66*; Mdm2-MdmX conf: 94*; FLuc counter: 52*

What do the screens show for `CCN(CC)S(=O)(=O)c1ccc(N/N=C/c2cc(OC)ccc2O)nc1`?
Beta apoptosis: 108*; Gli-Sufu block: 47; Jurkat NFkB inh: 52*; Mdm2-MdmX inh: 80*; 697 NFkB inh: -57; Jurkat NFkB conf: -3; Mdm2-MdmX conf: 83*; FLuc counter: 23

What do the screens show for `Clc1cccc(Cl)c1/C=C/c1nc2ccccc2[nH]1`?
Beta apoptosis: 13; Gli-Sufu block: -74; Jurkat NFkB inh: -159; Mdm2-MdmX inh: -172; 697 NFkB inh: -111; Jurkat NFkB conf: -103

How did CC(C)c1ccc(C2C3=C(COC3=O)Nc3cc4c(cc32)OCO4)cc1 (configuration not stated) do in these assays?
Beta apoptosis: 33; Gli-Sufu block: 47; Jurkat NFkB inh: 70*; Mdm2-MdmX inh: 76*; 697 NFkB inh: 11; Jurkat NFkB conf: 2; Mdm2-MdmX conf: 62*; FLuc counter: 94*

Results for COC(=O)CSc1nc2ccc(C)cc2cc1C#N ?
Gli-Sufu block: -6; Jurkat NFkB inh: -180; Mdm2-MdmX inh: -299; 697 NFkB inh: -153; Jurkat NFkB conf: -111

Results for Cc1cc(C(=O)COC(=O)c2ccccc2O)c(C)n1CC1CCCO1 (configuration not stated) ?
Beta apoptosis: 12; Gli-Sufu block: 58*; Jurkat NFkB inh: 74*; Mdm2-MdmX inh: 94*; 697 NFkB inh: 52*; Jurkat NFkB conf: 86*; 697 NFkB conf: 43*; Mdm2-MdmX conf: 97*; FLuc counter: 36
